In all, about 310,000 compounds went through this assay and about 14,000 (4.5%) showed an effect of 50% or more. The effect is printed as a negative number. For the sample, strong results were picked, then their nearest neighbours and some compounds at random.
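Note: peak tail current of the secondary pulse compared with the same well before compound.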

In the experiment the target is human ether-à-go-go-related gene (hERG) potassium channel (human, UniProt Q12809). Briefly: primary screen, population patch clamp on CHO cells stably expressing hERG; higher = less effect of the substance.
human ether-à-go-go-related gene (hERG) potassium channel, sequence (Q12809 whole entry, looked up): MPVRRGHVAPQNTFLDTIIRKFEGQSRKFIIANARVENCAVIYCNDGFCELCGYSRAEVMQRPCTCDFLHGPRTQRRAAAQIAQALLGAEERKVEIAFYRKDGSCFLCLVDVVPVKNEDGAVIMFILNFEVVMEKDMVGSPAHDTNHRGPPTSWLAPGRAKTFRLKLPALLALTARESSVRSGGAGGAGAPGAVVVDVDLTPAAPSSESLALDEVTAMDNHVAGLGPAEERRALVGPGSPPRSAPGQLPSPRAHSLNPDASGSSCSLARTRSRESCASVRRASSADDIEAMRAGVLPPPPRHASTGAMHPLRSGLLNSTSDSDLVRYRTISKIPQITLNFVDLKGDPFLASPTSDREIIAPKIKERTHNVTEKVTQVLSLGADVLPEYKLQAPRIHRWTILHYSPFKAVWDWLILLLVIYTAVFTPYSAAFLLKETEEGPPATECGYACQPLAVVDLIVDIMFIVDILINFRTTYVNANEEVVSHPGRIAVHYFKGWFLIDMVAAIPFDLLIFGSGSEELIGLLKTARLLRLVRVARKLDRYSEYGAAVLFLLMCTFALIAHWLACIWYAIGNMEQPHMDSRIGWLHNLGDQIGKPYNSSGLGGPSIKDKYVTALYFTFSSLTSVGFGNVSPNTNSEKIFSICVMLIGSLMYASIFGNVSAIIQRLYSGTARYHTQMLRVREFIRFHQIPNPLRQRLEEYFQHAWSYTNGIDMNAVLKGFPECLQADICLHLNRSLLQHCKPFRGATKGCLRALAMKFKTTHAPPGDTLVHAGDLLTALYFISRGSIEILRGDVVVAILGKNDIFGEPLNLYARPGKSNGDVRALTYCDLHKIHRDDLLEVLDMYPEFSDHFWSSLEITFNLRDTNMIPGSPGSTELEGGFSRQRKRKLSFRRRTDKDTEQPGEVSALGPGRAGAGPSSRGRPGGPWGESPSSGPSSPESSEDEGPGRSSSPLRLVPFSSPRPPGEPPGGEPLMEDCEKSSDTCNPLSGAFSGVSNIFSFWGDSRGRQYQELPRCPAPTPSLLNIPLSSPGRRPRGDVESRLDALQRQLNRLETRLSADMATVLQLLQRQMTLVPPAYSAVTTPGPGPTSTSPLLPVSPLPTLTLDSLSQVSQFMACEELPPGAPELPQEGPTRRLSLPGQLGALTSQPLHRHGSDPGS
For the compound `COc1ccc(CCNC(=O)C2Cc3ccccc3C(=O)O2)cc1` (centres unmarked), the “hERG current change (%, negative = inhibition) at 10uM” value is -1.35%. The same measure for `O=C(/C=C/c1ccccc1)N(Cc1cccc(Cl)c1)C1CCS(=O)(=O)C1` (centres unmarked): -25.6%; for `Cc1nnc(SCC(=O)N(Cc2ccccc2)C(C)C)n1-c1ccccc1`: -5.28%.

As for `Cc1ccc(N2CCN(CCc3nc4cc(NS(C)(=O)=O)ccc4n3C)CC2)cc1`, the “hERG current change (%, negative = inhibition) at 10uM” value is on record as -59.8%. The same measure for `COc1ccc(-c2csc(N3CCN(S(=O)(=O)c4ccc5c(c4)NC(=O)CO5)CC3)n2)cc1`: 17.2%; for `O=C(Nc1cc(Cl)cc(Cl)c1)N1CCCN(Cc2ccccc2)CC1`: -76.3%. For `CCCCC(=O)N1C/C=C\[C@H](c2ccc(OC)cc2)N(Cc2ccc(F)cc2)C(=O)[C@@H]1C` the value was -68.6%; for `O=C(NCc1ccco1)c1cccc(S(=O)(=O)N2CCCCC2)c1`, -24.7%.

As to `O=C(CN1C(=O)NC(Cc2c[nH]c3ccccc23)C1=O)Nc1ccccc1Br` (centres unmarked), the “hERG current change (%, negative = inhibition) at 10uM” value is -15.4%. For `CCN1/C(=C\C=C\C2=[N+](CC)c3ccccc3C2(C)C)C(C)(C)c2ccccc21.[O-][Cl+3]([O-])([O-])[O-]` the value was -96.7%; for `COc1ccc(CCNC(=O)c2nnn(CC(=O)Nc3ccc(C)cc3C)c2N)cc1OC`, 13.8%. The same measure for `CCc1ccc(NC2=NC(C(=O)NC3CCCCC3)CC(=O)N2)cc1` (centres unmarked): 14.9%; for `CC(=O)Nc1ccc(C(=O)NNC(=O)c2cccc(C)c2)cc1`: -1.91%.

Regarding `O=C(Cc1ccc(F)cc1)N1CCN(c2ccc(F)cc2)CC1`, the “hERG current change (%, negative = inhibition) at 10uM” value is given as 0.483%. Consider `Cc1ccc(S(=O)(=O)NCC(=O)OCC(=O)c2ccc(Cl)s2)cc1`, for which the “hERG current change (%, negative = inhibition) at 10uM” value is recorded as 1.12%. The same measure for `O=C(NCCc1ccccc1)C1CCC(Cn2c(=O)c3ccccc3n(Cc3cccnc3)c2=O)CC1` (centres unmarked): -37.3%; for `CCN(c1ccccc1)S(=O)(=O)c1ccc(Cl)c(NC(=O)COC(=O)c2ccc(O)cc2)c1`: 6.44%. The same measure for `CC(C)(C)NC(=O)CN(C(=O)C1CSC(=O)C1)c1ccccc1F` (centres unmarked): -0.923%; for `COC(=O)c1sccc1NC(=O)C1CCCCC1C(=O)O` (centres unmarked): 14.7%. Turning to `Cc1onc(-c2c(Cl)cccc2Cl)c1C(=O)N1CCN(c2ccccc2F)CC1`, the “hERG current change (%, negative = inhibition) at 10uM” value is listed as 7.58%.

`COc1ccc(CC(=O)N/N=C/c2ccc(C)s2)cc1`: the “hERG current change (%, negative = inhibition) at 10uM” value is listed as 11%. The same measure for `COc1ccccc1NC(=O)Cn1c(CN2CCCCC2)nc2ccccc2c1=O`: -43.7%; for `COc1ccc(/C=C(/NC(=O)c2ccccc2)C(=O)NC(Cc2c[nH]c3ccccc23)C(=O)O)cc1` (centres unmarked): 14.5%. Regarding `COCCn1c(SCC(=O)Nc2c(C)n(C)n(-c3ccccc3)c2=O)nnc1-c1ccncc1`, the “hERG current change (%, negative = inhibition) at 10uM” value was 5.95%.

`OCC1OC(n2cnc3ccccc32)CC1O` (centres unmarked): the “hERG current change (%, negative = inhibition) at 10uM” value is recorded as 10.8%. The same measure for `Cc1ccc(S(=O)(=O)N2CCN(C(=O)CCC(=O)NCc3ccc(F)cc3)CC2)cc1`: -24%; for `CS(=O)(=O)N1CCN(C(=O)c2cc(-c3ccncc3)nc3ccc(Cl)cc23)CC1`: -12.8%; for `Cc1ccc(CN2CCN(Cc3ccon3)CC2CCO)cc1` (centres unmarked): -11.1%. As for `NC(=O)C1(N2CCCCC2)CCN(Cc2ccc(F)cc2)CC1`, the “hERG current change (%, negative = inhibition) at 10uM” value worked out at -6.92%. Take `CN(C)S(=O)(=O)c1cc(NC2CC(=O)N(c3ccc(F)cc3)C2=O)ccc1Cl` (centres unmarked): the “hERG current change (%, negative = inhibition) at 10uM” value is -51.1%. For `CN1CCc2nc(SCc3ccccc3Br)c(C#N)cc2C1` the value was -28.2%; for `CCc1noc(C)c1C(=O)Nc1nnc(C(CC)CC)s1`, -16.9%. Turning to `O=S(=O)(NC1CCCC1)c1cccc(S(=O)(=O)N2CCC(n3nnc4ccccc43)CC2)c1`, the “hERG current change (%, negative = inhibition) at 10uM” value is reported as -26%. The same measure for `Br.Cn1c(=N)n(CC(=O)O)c2ccccc21`: -5.99%; for `Cn1c(N)c(C(=O)COC(=O)CCc2nc3ccccc3s2)c(=O)n(C)c1=O`: 5.93%. In the case of `O=C(c1cccc(Br)c1)N1CCN(C(=O)N2CCOCC2)CC1`, the “hERG current change (%, negative = inhibition) at 10uM” value came out at 10.4%. The same measure for `Cc1ccc(S(=O)(=O)N(C)c2ccc(OCC(=O)N3CCCCC3)cc2)cc1`: -10.5%. Regarding `CCC(C)n1c(=N)c(C#N)cc2c(=O)n3cccc(C)c3nc21` (centres unmarked), the “hERG current change (%, negative = inhibition) at 10uM” value is -66.9%. In the case of `COc1cc2c(cc1OC)C1=C(C#N)CC/C(=N\S(=O)(=O)c3ccccc3)N1CC2`, the “hERG current change (%, negative = inhibition) at 10uM” value is reported as -33.1%. The same measure for `Cc1ccc(Cn2nnnc2CN2CCC(NC(=O)C(C)(C)C)CC2)cc1.Cl`: 0.395%; for `CCCN1Cc2cccc(C(=O)N3CCN(c4ccccc4)CC3)c2C1=O`: 6.02%; for `O=C(COC(=O)c1cc([N+](=O)[O-])ccc1NCCO)Nc1ccc2c(c1)OCO2`: 5.75%. As for `O=C(c1ccc(=O)oc1)N1CCN(C(c2ccccc2)c2ccccc2)CC1`, the “hERG current change (%, negative = inhibition) at 10uM” value turned out to be -32.2%. For `O=C(Nc1ccccc1)C1CC(=O)n2ncnc2N1` (centres unmarked) the value was 6.48%. `CC(C)CN1CCC(=O)N([C@H](CSc2ccccc2)Cc2ccccc2)CC1`: the “hERG current change (%, negative = inhibition) at 10uM” value was -67.9%. Regarding `O=C(CSc1nnc(-c2cnccn2)n1Cc1ccco1)c1ccc2ccccc2c1`, the “hERG current change (%, negative = inhibition) at 10uM” value worked out at -15.4%. `O=C(Nc1ccc(F)cc1F)c1cc(=O)n(-c2ccccc2)c(=O)[nH]1`: the “hERG current change (%, negative = inhibition) at 10uM” value worked out at 6.37%. The same measure for `COc1cc(NC(=O)NS(=O)(=O)c2ccc(C)cc2)cc(OC)c1`: -1.04%; for `C=CCn1c2ccccc2c2nnc(SCC(=O)NC(C(=O)OC)C(C)C)nc21` (centres unmarked): -15.1%; for `COc1cccc(CNC(=O)CC2C(=O)NCCN2CCCc2ccccc2)c1` (centres unmarked): -6.17%.

Source of the values: PMC4336329 (PLoS ONE, 2015).
